# Granule exo inh: LAMP-1 surface exposure blockers, TALL-104 cells – cell-based, flow cytometry, MLPCN library, primary screen | TALL-104 LAMP-1 surface exposure; cells stimulated with thapsigargin and PMA | inhibition, % at 10 µM | actives 0.66% (n = 360,000) | AID 651702, 2012;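 active means inhibition above about 55%, limit read from the data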
# SMARCA2 act: SMARCA2 (BRM) function activators, primary screen, cell-based, luminescence, high throughput. actives 1% (n = 370,000). activation, % at 9.1 µM. MG213 cells, MMTV-luciferase reporter, dexamethasone, overnight; in the data active means activation above about 7.8%
# GASC-1 inh: inhibitors of GASC-1 histone demethylase, primary screen, biochemical, fluorescence, DELFIA europium; Lysine-specific demethylase 4C (Homo sapiens), Q9H3R0; GST-JMJD2C(1-420) H3K9me3 demethylation; inhibition, % at 2.35 µM; actives 0.069% (n = 330,000); AID 2099, 2009;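 active means more than half of a compound's replicate wells show inhibition beyond 50%, single wells judged on their own value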;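 further: signal counts dimethyl H3K9 product captured on neutravidin plate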
# Target sequence (Q9H3R0 1-420 limits assumed): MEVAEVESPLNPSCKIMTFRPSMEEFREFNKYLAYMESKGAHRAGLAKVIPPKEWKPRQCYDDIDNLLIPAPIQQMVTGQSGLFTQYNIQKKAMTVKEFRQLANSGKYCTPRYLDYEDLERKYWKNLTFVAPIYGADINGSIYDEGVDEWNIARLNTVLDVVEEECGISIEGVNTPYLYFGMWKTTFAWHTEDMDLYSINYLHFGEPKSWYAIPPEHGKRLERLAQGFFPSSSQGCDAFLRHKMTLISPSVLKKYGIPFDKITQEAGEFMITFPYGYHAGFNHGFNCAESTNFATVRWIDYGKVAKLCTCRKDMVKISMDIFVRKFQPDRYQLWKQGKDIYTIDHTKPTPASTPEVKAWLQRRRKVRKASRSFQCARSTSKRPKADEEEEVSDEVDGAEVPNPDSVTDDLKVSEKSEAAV
# ALR H2O2 inh: inhibitors of human ALR sulfhydryl oxidase, primary screen, biochemical, H2O2 detection, HRP-luminol luminescence, single point | FAD-linked sulfhydryl oxidase ALR (Homo sapiens), P55789 | purified ALR, DTT oxidation | inhibition, % (no concentration beside the values) | actives 3.8% (n = 290,000);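 active means mean replicate inhibition above about 79%, with every replicate also reaching it, limit read from the data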
# Target sequence (P55789 whole entry, looked up): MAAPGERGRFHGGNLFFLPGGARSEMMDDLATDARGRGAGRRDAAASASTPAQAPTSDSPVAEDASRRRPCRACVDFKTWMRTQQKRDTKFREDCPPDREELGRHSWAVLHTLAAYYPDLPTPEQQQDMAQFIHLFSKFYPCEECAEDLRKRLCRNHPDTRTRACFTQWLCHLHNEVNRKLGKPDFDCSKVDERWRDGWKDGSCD
# PfM18AAP inh: PfM18AAP inhibitors, malaria aminopeptidase, primary screen, biochemical, QFRET, recombinant enzyme; actives 1.2% (n = 290,000); M18 aspartyl aminopeptidase (Plasmodium falciparum 3D7); H-Glu-NHMec fluorogenic cleavage; AID 1822, 2009; inhibition, % at 7.35 µM;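 active means inhibition above the campaign mean inhibition over all tested compounds plus 3 SD, cut at about 28% in these data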
# beta cell repl: inducers of MIN6 beta-cell proliferation, primary screen, ATP luminescence, uHTS | MIN6 cells proliferation, ATPlite luminescence, 48 h; cells starved in 0.2% serum; 100% = growth in 10% serum | proliferation, % at 10 µM | actives 0.29% (n = 330,000) | AID 2380, 2010;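 active means compounds whose signal lies at least 3.5 SD above the mean of all wells on their plate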
# Exocytosis CP01: inhibitors of lytic granule exocytosis, confirmation, TALL-104 cells, flow cytometry, Cherry Pick01 | actives 11% (n = 1,500) | inhibition, % at 10 µM | LAMP-1 externalization; stimulated with PMA plus thapsigargin | shares compounds with Granule exo inh; in the data active means inhibition above about 60%
# Hits are given with their value; 0 = inactive; - = not tested or not shown; ! = repeats disagree. Only some compounds are listed: those with a hit (about 5.4% of all), similar ones and a draw of the others.
SMILES,Granule exo inh,SMARCA2 act,GASC-1 inh,ALR H2O2 inh,PfM18AAP inh,beta cell repl,Exocytosis CP01
COCCCN1C(=O)[C@H](CC(=O)NCc2cccc(C(F)(F)F)c2)[C@]2(C(=O)OC)CCCCC=C12,-,0,-,-,-,-,-
Fc1cccc(CNc2ncnc3ccc(-c4ccc5c(c4)OCO5)cc23)c1,65,0,0,0,-,0,0
CC1=C(C(=O)N2CCCCCC2)CC(CC(=O)NCc2cccc3ccccc23)C(=O)N1CCC1=CCCCC1 (stereo unspecified),58.1,0,-,-,-,-,0
CCOC(=O)C1Nc2c(cc(C(F)(F)F)cc2[N+](=O)[O-])C2c3ccccc3CC12 (stereo unspecified),76.4,0,0,0,-,0,0
O=[N+]([O-])c1cccc(-c2cc(-c3cc(Br)ccc3O)[nH]n2)c1,99.5,0,0,0,0,0,99.5
Cc1ccc(Nc2nc(C(=O)N3CCC(C(=O)NCc4ccccc4)CC3)cs2)cc1,65.2,0,0,0,0,0,0
CSc1scc2c1-c1nc(SCC(=O)C(C)(C)C)ncc1CC2,73.8,0,0,0,0,0,0
OC(c1ccccc1)(c1ccccc1)C1CCN(CCCOc2ccc3c(c2)CCCC3)CC1,62.0,0,-,-,-,-,0
CN1OC[C@@H]2CN(C(=O)Nc3ccccc3)[C@H](c3ccc(N4CCCCC4)cc3)C[C@@H]21,0,0,-,-,-,-,-
Cn1nc(C(C)(C)C)cc1NC(=O)C1(C)CCN1C(=O)c1ccccc1CCc1ccccc1 (stereo unspecified),97.5,0,-,-,-,-,0
CC(C)c1ccc(C(=O)CSc2ncn[nH]2)cc1,0,0,0,0,0,0,-
Clc1ccc2nc(N3CCNCC3)nc(-c3ccccc3)c2c1,86.5,0,0,0,0,0,0
COC(=O)[C@H](C(C)C)N(Cc1cn(Cc2ccccc2)nn1)S(=O)(=O)c1ccccc1Br,-,0,-,-,-,-,-
CCCCCCn1c(COc2ccccc2F)nnc1SCC(=O)N1c2ccccc2NC(=O)C1(C)C,75,0,0,0,0,0,0
COc1cccc(-c2nnc(SCC(=O)Nc3ccc(OCc4ccccc4)cc3)n2Cc2ccco2)c1,-,0,-,-,-,-,-
O=C(NC1CCCC1)C1(C(=O)C2CC2)CC(c2ccccn2)=NO1 (stereo unspecified),-,0,-,-,-,-,-
CC(C)CNS(=O)(=O)/C=C/c1cc2c(cc1CNC(=O)OC(C)(C)C)OCO2,-,0,-,-,-,-,-
Cn1c(=O)c(NC2CCCCC2)c2c3c(cccc31)C(=O)c1ccccc1-2,90.0,0,-,-,0,0,101.0
Cc1ccc(-c2nn(-c3ccccc3)cc2CN(Cc2ccccc2)C(=O)c2ccco2)o1,107.7,0,0,0,0,0,103.9
C=CCC12C[C@@]3(O[C@H](c4ccc(C(F)(F)F)cc4)N=C3C[C@H](c3ccc(OC)cc3)[C@H]1C)N(Cc1ccc3c(c1)OCO3)C2=O,-,0,-,-,-,-,-
Cc1ccc(C)c(CN2CCC(CNC(=O)Nc3ccc(F)c(Cl)c3)CC2)c1,57.7,0,0,0,0,0,0
O=C(NCCc1nc2ccccc2[nH]1)c1ccc(Cl)c([N+](=O)[O-])c1,0,0,0,0,0,0,-
O=C(Cn1nc(-c2ccccc2)ccc1=O)NCCc1ccccc1F,-,0,-,-,-,-,-
CCCCOc1ccc(CSc2nnc(C)n2N)cc1[N+](=O)[O-],0,0,0,0,0,0,-
Clc1ccc(-c2nnc(SCc3cccc4ccccc34)n2-c2ccc(Cl)cc2)cc1,-,0,-,-,-,-,-
SMILES,Granule exo inh,SMARCA2 act,GASC-1 inh,ALR H2O2 inh,PfM18AAP inh,beta cell repl,Exocytosis CP01
O=C(c1cc(S(=O)(=O)N2CCOCC2)c(Cl)cc1Cl)N1CCN(S(=O)(=O)c2cccc(F)c2)CC1,56,0,0,0,-,0,0
CCN1CCC2(CC1)N=C(c1ccc(F)cc1)C(=S)N2C(=O)c1ccc(C(C)(C)C)cc1,0,0,0,-,0,0,-
CCOC(=O)C1(CCOc2ccccc2)CCN(Cc2cccc(OC)c2O)CC1,69.4,0,0,0,0,0,0
Cc1cc(N2CCN(c3ncccn3)CC2)nc2c(C)cccc12,71.8,0,0,0,0,0,0
COc1cccc(NC(=O)N2CC[C@@H]3[C@H]2c2cc(-c4cccc(C#N)c4)ccc2N(C)[C@@H]3CO)c1,-,0,-,-,-,-,-
O=C(Nc1nc(-c2ccco2)cs1)c1ccccc1,71,0,0,0,0,0,0
O=C(NCCc1c[nH]c2ccccc12)OCc1cn(Cc2ccc(F)c(F)c2)nn1,-,0,-,-,-,-,-
COC(=O)c1ccc(N2CCN(C)CC2)c(NC(=O)c2sc3ccccc3c2Cl)c1,77.6,0,0,-,0,-,91.1
CC(=O)c1cc(-c2cccc(C(C)C)c2)c(=O)n2c1CCC2,-,0,-,-,-,-,-
COc1cc(OC)cc(C(=O)NCCNc2nc3cc(C)cc(C)c3cc2C#N)c1,61,0,0,-,0,0,0
C[C@@H]1CN([C@H](C)CO)C(=O)CCCn2cc(nn2)CO[C@H]1CN(C)S(=O)(=O)c1ccc(Cl)cc1,-,0,-,-,-,-,-
O=C1C(=O)c2ccc(-c3ccccc3)cc2-c2ccccc21,74.4,0,0,0,0,0,0
CCCCCCSc1cccc(-c2nc3ccccn3c2NCc2ccccc2)c1,58!,0,0,0,-,0,95
CCOc1ccc(S(=O)(=O)N2CCCC(C(=O)Nc3cccc(C)c3)C2)cc1 (stereo unspecified),63.4,0,0,0,0,0,0
COC(C/C=C/[C@H](O)[C@@H](C)OCc1ccccc1)OC,96,0,0,0,-,0,0
O=C(Nc1ccccc1-c1nnc(SCc2ccccc2)o1)c1ccccc1,67,0,0,0,0,0,0
Cc1ccc2nc(C)c(CN3CCN(c4ccc([N+](=O)[O-])cc4Cl)CC3)n2c1,72.4,0,0,0,0,0,0
O=S1(=O)c2ccc(Br)cc2OC[C@H](Cc2ccccc2)N1Cc1cn(Cc2ccc(F)cc2)nn1,-,0,-,-,-,-,-
Cc1ccccc1C(=O)n1ccc2ccc(-c3ccc4ccn(Cc5ccccc5)c4c3)cc21,-,0,-,-,-,-,-
CCOc1cccc2sc(N(CCN(C)C)C(=O)c3cc4ccccc4cc3OC)nc12,59.0,0,0,0,0,0,0
O=C(CCc1c[nH]c2ccccc12)Nc1ccc(Nc2cccnc2)cc1,-,0,-,-,-,-,-
N=c1sccn1CC(=O)Nc1ccc(S(N)(=O)=O)cc1,0,0,0,-,0,0,-
COc1ccc(C(=O)CSc2nnc(-c3ccc(C(C)(C)C)cc3)n2C)cc1,-,0,-,-,-,-,-

# Screens (PubChem BioAssay)
